Screening results: PubChem, several laboratories
An excerpt weighted towards active compounds, which were near 6.1% of everything screened.
Cdc25B inh – human M-phase inducer phosphatase 2 inhibition | P30305 | recombinant Cdc25B, OMFP fluorescence Ex485/Em525 | inhibition, %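 (compounds tested at 10 µM final in the well)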 | hit rate 0.1% among 65,000; in the data active means inhibition above about 50%
Hsp90 inh – displaces geldanamycin probe from tumor Hsp90; P07900; NCI-N417 lysate Hsp90, Cy3B-geldanamycin FP displacement; inhibition, % at 30 µM; hit rate 0.35% among 64,000;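 active means inhibition above 50%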
M1 ag – activates the M1 muscarinic receptor. CHO-M1 cells, Fluo-4 calcium fluorescence, agonist mode; stronger effect = higher value. B-score at 10 µM. hit rate 3% among 64,000;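 active means fluorescence rise, raw or as B-score row- and column-corrected plate score, outside the 99.7% band of its plate's samples, either direction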
MMP-13 inhibitor – blocks human MMP13 activity; P45452; MMP-13 fTHP FRET cleavage, Mca fluorescence; inhibition, % at 4 µM; hit rate 0.07% among 65,000; AID 570;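 active means inhibition above the mean of compound-free control plate wells plus 3 SD, cut at about 14% in these data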
M1 antag – blocks the rat M1 muscarinic receptor response to acetylcholine. P08482. CHO-M1 cells, Fluo-4 calcium, ACh EC80 antagonist mode; stronger effect = lower value. B-score at 10 µM. hit rate 3.4% among 64,000;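 active means calcium fluorescence response, raw or row-and-column corrected B-score, differing from the plate sample mean either way at a set confidence level, mostly lower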
Target sequence (P08482 whole entry, looked up): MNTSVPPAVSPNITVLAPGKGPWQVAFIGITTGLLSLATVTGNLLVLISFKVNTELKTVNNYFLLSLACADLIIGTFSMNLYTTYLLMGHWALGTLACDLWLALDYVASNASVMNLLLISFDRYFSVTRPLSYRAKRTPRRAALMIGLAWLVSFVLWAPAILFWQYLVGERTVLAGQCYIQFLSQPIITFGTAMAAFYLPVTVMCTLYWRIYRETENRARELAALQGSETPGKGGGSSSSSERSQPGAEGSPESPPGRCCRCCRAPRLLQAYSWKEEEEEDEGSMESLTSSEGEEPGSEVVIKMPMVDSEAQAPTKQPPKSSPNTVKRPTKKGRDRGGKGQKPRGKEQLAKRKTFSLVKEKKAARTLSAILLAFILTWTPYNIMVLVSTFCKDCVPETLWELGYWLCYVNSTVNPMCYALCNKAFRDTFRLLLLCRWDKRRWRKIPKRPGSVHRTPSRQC
MKP-1 inh – inhibitors of human MKP-1 phosphatase. P28562. hit rate 0.15% among 65,000. recombinant MKP-1, OMFP hydrolysis fluorescence. inhibition, %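 (compounds tested at a single concentration somewhere between 10 and 100 µM)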;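 active means inhibition above about 50%, limit read from the data; inconclusive means inhibition over screen mean plus 3 SD, below that limit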
M1 agonist conf – confirmation of rat M1 muscarinic receptor agonists | shares compounds with M1 ag | CHO-M1 cells, Fluo-4 calcium fluorescence, agonist mode; actives lie on both sides | fluorescence change (max-min) at 10 µM | hit rate 19% among 1,700;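 active means fluorescence change differs from the solvent-only DMSO control mean at a set confidence level in both duplicate runs; inconclusive means differs from solvent-only control mean in just one of two runs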;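 further: an EC20 dose of acetylcholine follows compound addition during the same imaging run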
M4 agonist ctr – counter-screen for M1 agonists: activity at rat M4 receptor; shares compounds with M1 ag; CHO M4/Gqi5 cells, Fluo-4 calcium fluorescence, agonist mode; actives lie on both sides; fluorescence change (max-min) at 10 µM; hit rate 9% among 1,700; AID 1741;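 active means fluorescence change differing from the plate's solvent-only control wells at 99.7% confidence in both duplicates, whether higher or lower; inconclusive means differs from solvent controls in only one of two duplicates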
A number is an active result; . = inactive; ? = inconclusive; / = no result shown.

SMILES	Cdc25B inh	Hsp90 inh	M1 ag	MMP-13 inhibitor	M1 antag	MKP-1 inh	M1 agonist conf	M4 agonist ctr
Cc1cc(C)nc(/N=c2/ssnc2Cl)c1	.	.	6.33	.	.	.	.	?
CC(C)(C)NC(=O)COC(=O)c1snc(C(=O)NC2CCCCC2)c1N	.	.	4.94	.	-0.961	.	.	?
Cc1cc(/C=N/n2cnnc2)c(C)n1-c1ccc2c(c1)OCO2	.	.	.	.	.	.	/	/
CN1CCN(c2ccccc2NS(=O)(=O)c2ccc3c(c2)CCN3C(=O)C2CCC2)CC1	.	.	.	.	.	.	/	/
CCCCCCc1nc2c(=O)[nH]c3ccccc3c2o1	.	.	.	.	.	.	/	/
CCN(c1ccccc1)S(=O)(=O)c1ccc(F)cc1C	.	.	15.2	.	.	.	?	.
CCCCN(C)Cc1c(C)[nH]c2ccc(OCC)cc2c1=O	.	.	.	.	.	.	/	/
O=S(=O)(Nc1ccc2nc(C(F)(F)F)[nH]c2c1)c1ccccc1	.	.	2.43	.	.	.	.	.
COCCn1c(=N)c(C(=O)NCc2ccco2)cc2c(=O)n3ccccc3nc21	.	.	3.6	.	.	.	66	.
CCC(C)[C@H](NC(=O)NCC1CCCO1)C(=O)OC (some centres not stated)	.	.	4.95	.	.	.	.	.
O=C(Cn1ccc2ccccc2c1=O)NCCC(=O)Nc1ccc2c(c1)OCCO2	.	/	/	.	/	.	/	/
COC(=O)c1c(NC(=O)CN2CCN(c3ccccc3)CC2)c2c(C)cccc2n1C	.	.	4.53	.	.	.	-25.1	?
O=C(c1cc2nc(-c3ccccc3)cc(-c3ccccc3)n2n1)N1CCN(C(=O)c2ccco2)CC1	.	.	3.5	.	.	.	.	.
O=C(NCc1ccccc1)N(Cc1nc2ccccc2c(=O)[nH]1)C1CCCC1	.	.	4.23	.	.	.	.	.
CCOC(=O)N1CCN(CC(=O)N2c3ccccc3CC2C)CC1 (configuration not stated)	.	.	3.33	.	.	.	.	.
C=CCOC(=O)C(C#N)c1nc2ccccc2nc1N1CCC(C(=O)OCC)CC1 (configuration not stated)	.	.	5.09	.	.	.	.	?
COc1ccccc1OCC(=O)c1[nH]c(C)c(C(C)=O)c1C	.	.	8.6	.	.	.	.	.
CC1(C)CC(=O)C2=C(C1)N(c1cccc(O)c1)C1=C(C2)C(=O)CC(C)(C)C1	.	.	22	.	.	.	221	170
NCCS(=O)O	/	.	/	/	/	/	/	/
Cn1cc(C(=O)c2ccc(Cl)cc2)cc1-c1nc2ccccc2n1C	.	.	.	.	.	.	/	/
Cc1ccc2cc3cc(C(=O)NCCCN4CCCCCC4)oc3nc2c1	.	.	.	.	.	.	/	/
Clc1nc2sccn2c1/C=N/n1cnc2ccccc21	.	/	8.39	.	.	.	.	.
COc1ccc(OC)c(S(=O)(=O)N2CCC(C(=O)Nc3ccc(C)c(C)c3)CC2)c1	.	.	14.9	.	.	.	.	?
CCN(CC)CC#CC(C)OCOCC#CCOC (configuration not stated)	.	.	-4.07	.	.	.	?	.
Cn1cc(C(=O)NC2CCCCC2)c(=O)c2cc(S(=O)(=O)N3CCCC3)ccc21	.	.	/	.	/	.	/	/
SMILES	Cdc25B inh	Hsp90 inh	M1 ag	MMP-13 inhibitor	M1 antag	MKP-1 inh	M1 agonist conf	M4 agonist ctr
CN(C)c1ccc(C(c2nnnn2C2CCCCC2)N2CCN(C(=O)c3ccco3)CC2)cc1 (configuration not stated)	.	.	/	.	/	.	/	/
O=C(c1ccco1)N1CCCN(C(=O)c2ccco2)CC1	.	.	.	.	.	.	/	/
Cc1ccc(Cn2ccc(NC(=O)c3cc(CC(C)C)on3)n2)cc1	.	.	.	.	.	.	/	/
CCOC(=O)c1cc2c(=O)n3cccc(C)c3nc2n(CCCOC)c1=NC(=O)c1cccnc1	.	/	2.44	.	.	.	.	.
N=c1c(C(=O)NCc2ccccc2)cc2c(=O)n3ccccc3nc2n1Cc1ccco1	.	.	.	.	.	.	/	/
O=C(CN(Cc1ccccc1Cl)C(=O)Cn1nnc(-c2cccs2)n1)NCC1CCCO1 (configuration not stated)	.	.	7.71	.	.	.	.	.
CCc1cc2cccc(C)c2nc1SCC(=O)N1CCN(C(=O)c2ccco2)CC1	.	.	2.45	.	.	.	.	.
O=C(COC(=O)c1cccc(S(=O)(=O)N2CCc3ccccc32)c1)NC1CCS(=O)(=O)C1 (configuration not stated)	.	.	.	.	.	.	/	/
O=C(Nc1ccc2c(c1)OCO2)C1(S(=O)(=O)c2ccc(Cl)cc2)CC1	.	.	.	.	.	.	/	/
COCCn1cc(C(=O)N2CCC(C)CC2)c2c3ccccc3n(C)c2c1=O	.	.	.	.	.	.	/	/
Cc1cc(S(=O)(=O)NCc2cccnc2)ccc1-n1cnnn1	.	.	.	.	.	.	/	/
COc1ccc(-n2nnnc2Sc2ccc(S(=O)(=O)N3CCOCC3)cn2)cc1	.	.	.	.	.	.	/	/
C=CCn1c(=O)/c(=C/c2ccc(Cl)cc2)s/c1=C(/C#N)c1nnc2n1CCCCC2	.	.	4.3	.	.	.	?	?
CCc1nn(C(C)C(=O)NCCN2CCN(c3cccc(C)c3C)CC2)c(=O)c2cc3occc3n12 (configuration not stated)	.	.	3.79	.	.	.	?	.
CCCN(CC1CC1)S(=O)(=O)c1ccc(S(N)(=O)=O)cc1	.	.	.	.	.	.	/	/
CCc1nn(C(C)C(=O)Nc2cccc(C)c2C)c(=O)c2cc3occc3n12 (configuration not stated)	.	.	.	.	.	.	/	/
Cn1c2ccc(Cl)cc2c2nc3ccccc3nc21	.	.	18	.	.	.	.	.
CCN1CCCC1CNC(=O)C1CCN(Cc2nc(-c3cccc(Br)c3)oc2C)CC1 (configuration not stated)	.	.	.	.	.	.	/	/
O=C(Nc1cccc(-c2nc3ccccc3[nH]2)c1)c1cccc(NC(=O)c2ccco2)c1	.	.	5.1	.	.	.	.	.
COc1ccccc1N1CCN(C(=O)CCNS(=O)(=O)c2ccc(Br)s2)CC1	.	.	2.56	.	.	.	?	.
Cc1ccc(CNC(=O)c2cc3c(=O)n4ccccc4nc3n(CC3CCCO3)c2=N)cc1 (configuration not stated)	.	.	5.2	.	.	.	.	.
c1ccc2c(CCNc3ncnc4nc[nH]c34)c[nH]c2c1	.	.	3.92	.	.	.	.	.
